Data as given in PubChem BioAssay (NCI).
Values joined by “and” are separate entries in the source; they are usually repeats but may differ in a detail not shown here. Equal entries are not always repeated. This is part of a sample that, as a whole, favours compounds with a hit. Of some 83,000 tested, about 20% had one in any assay.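 Cells were grown in 96-well plates and exposed to the test compound at a single concentration for 48 hours; results are reported as percent growth, with values below 10 considered active.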 Active and inactive are the calls of the source.

Tests used:
Test in all cases: NCI-60 one-dose screen, 48 h (100 = growth as untreated, 0 = no growth, -100 = all killed)
Conditions in all cases: 10 µM unless noted
UACC-62 melanoma = tested on: UACC-62 melanoma
TK-10 renal = tested on: TK-10 renal
HCT-15 colon = tested on: HCT-15 colon
HT29 colon = tested on: HT29 colon
SNB-19 CNS = tested on: SNB-19 CNS
PC-3 prostate = tested on: PC-3 prostate
SK-MEL-5 melanoma = tested on: SK-MEL-5 melanoma
LOX IMVI melanoma = tested on: LOX IMVI melanoma
SK-MEL-28 melanoma = tested on: SK-MEL-28 melanoma
SK-MEL-2 melanoma = tested on: SK-MEL-2 melanoma
SN12C renal = tested on: SN12C renal
UO-31 renal = tested on: UO-31 renal
ACHN renal = tested on: ACHN renal
CAKI-1 renal = tested on: CAKI-1 renal
A498 renal = tested on: A498 renal
MOLT-4 leukemia = tested on: MOLT-4 leukemia
U251 CNS = tested on: U251 CNS
EKVX NSCLC = tested on: EKVX NSCLC
CCRF-CEM leukemia = tested on: CCRF-CEM leukemia
SNB-75 CNS = tested on: SNB-75 CNS

Measured: growth

CCCCCCCCOC(=O)C12Oc3ccc(-c4ccc5c(c4O)C(O)=C4C(=O)CC(C)C(O)C4(C(=O)OCCCCCCCC)O5)c(O)c3C(O)=C1C(=O)CC(C)C2O (stereo unspecified)
active: UACC-62 melanoma -66.7% [100 µM] and -97.2% [100 µM] | TK-10 renal -21.8% [100 µM] and -100% [100 µM]

Nc1ccc2ccc(N)cc2c1
inactive: HCT-15 colon 74.4% | HT29 colon 94.2% | SNB-19 CNS 96.1% | PC-3 prostate 60.3% | SK-MEL-5 melanoma 83% | UACC-62 melanoma 80.7% | LOX IMVI melanoma 65.1% | SK-MEL-28 melanoma 92.1% | SK-MEL-2 melanoma 68.4% | SN12C renal 88.5% | UO-31 renal 59.4% | TK-10 renal 117% | ACHN renal 84.8% | CAKI-1 renal 75.7% | A498 renal 100% | MOLT-4 leukemia 76.8%

C[N+](C)(CCNC(=O)c1cccc2cc3ccccc3nc12)Cc1ccc([N+](=O)[O-])s1
inactive: UACC-62 melanoma 63.1% [25 µM] and 28.9% [25 µM] | TK-10 renal 72% [25 µM] and 30.2% [25 µM]

Cc1coc2c1C(OC(=O)C(C)C)C1(C)C(C)CCC(O)C1C2=O (stereo unspecified)
inactive: UACC-62 melanoma 39% [100 µM] and 18.7% [100 µM] | TK-10 renal 87.9% [100 µM] and 63.5% [100 µM]

Cc1ccc(S(=O)(=O)NCN2C(=O)c3ccccc3C2=O)cc1
inactive: HCT-15 colon 99.3% | HT29 colon 104% | SNB-19 CNS 111% | U251 CNS 103% | SK-MEL-5 melanoma 112% | UACC-62 melanoma 111% | LOX IMVI melanoma 109% | SK-MEL-28 melanoma 111% | SK-MEL-2 melanoma 106% | EKVX NSCLC 119% | SN12C renal 98% | UO-31 renal 92.3% | TK-10 renal 108% | ACHN renal 108% | CAKI-1 renal 95.1% | A498 renal 111% | CCRF-CEM leukemia 91% | MOLT-4 leukemia 93.6%

C=C1CC2(C)CCC(OC(=O)C3(C)OC3C)C(C)(OC(C)=O)C2CC1=C(C)C (stereo unspecified)
inactive: UACC-62 melanoma 75.8% [100 µM] and 12.7% [100 µM] | TK-10 renal 89.2% [100 µM] and 49.5% [100 µM]

CCN(CC)CCCC(CNc1ccnc2cc(Cl)ccc12)c1ccc(Cl)cc1 (stereo unspecified)
2.34% (active) and 92.4% (inactive): SNB-19 CNS
-3.18% (active) and 84.7% (inactive): SN12C renal
-3.66% (active) and 12.1% (inactive): EKVX NSCLC
-77.6% (active) and 97.7% (inactive): UACC-62 melanoma
-76.7% (active) and 14.7% (inactive): TK-10 renal
active: HCT-15 colon -29.5% and 5.81% | HT29 colon 3.38% and -5.84% | U251 CNS -71.9% and -57.4% | SK-MEL-5 melanoma -92.8% and -96.9% | LOX IMVI melanoma -85.5% and -13% | SK-MEL-28 melanoma -83.7% and -85.7% | SK-MEL-2 melanoma -56.2% and -67.7% | UO-31 renal -91.5% and -65.7% | ACHN renal -80.7% and 2.15% | CAKI-1 renal -64.4% and -63.6% | CCRF-CEM leukemia -17.5% and -46.6% | MOLT-4 leukemia -18% and -51.4%
42.3% (inactive) and -81.8% (active): A498 renal

N=C1N=C(N)CS1
inactive: HT29 colon 105% | SNB-75 CNS 92.1% | SNB-19 CNS 104% | PC-3 prostate 101% | SK-MEL-5 melanoma 98.4% | UACC-62 melanoma 100% | LOX IMVI melanoma 107% | SK-MEL-28 melanoma 109% | SK-MEL-2 melanoma 116% | SN12C renal 99.9% | UO-31 renal 93.2% | TK-10 renal 131% | ACHN renal 116% | CAKI-1 renal 96.5% | A498 renal 90.7% | CCRF-CEM leukemia 104%
